This is part of a sample that, as a whole, favours compounds with a hit. Of some 83,000 tested, about 20% had one in any assay.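 Each cell line was grown in a 96-well plate and treated with one concentration of compound for 48 hours. Values below 10 were considered active.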 Values without a mark were called inactive. Activity calls are given as the source filed them.

Common to all, as to test: NCI-60 one-dose screen, 48 h (100 = growth as untreated, 0 = no growth, -100 = all killed)
Experiment [1] has as its system HCT-15 colon. The following applies: 10 µM unless noted.
Experiment [2] concerns SNB-75 CNS. The following applies: 10 µM.
For experiment [3], the system named is SNB-19 CNS. The following applies: 10 µM unless noted.
The subject of experiment [4] is U251 CNS. The following applies: 10 µM unless noted.
Experiment [5] concerns PC-3 prostate. The following applies: 10 µM unless noted.
Experiment [6] concerns UACC-62 melanoma. The following applies: 10 µM unless noted.
The subject of experiment [7] is LOX IMVI melanoma. The following applies: 10 µM unless noted.
The test system of experiment [8] is SK-MEL-28 melanoma. The following applies: 10 µM unless noted.
In experiment [9] the test system is SK-MEL-5 melanoma. The following applies: 10 µM unless noted.

On to `O=[N+]([O-])c1cc(S(=O)(=O)Oc2ccccc2)ccc1Cl`, for which the growth is 40.5% in experiment [1]; 52.2% in experiment [2]; 30.6% in [3]; 0.0855% (active) in experiment [4]; 25.5% in experiment [5]; 65.8% in experiment [6]. The results for the growth in [7] and in experiment [8] were -80.1% (active) and -18% (active), respectively.
Consider `COc1cc(Cn2cc3c(c2)-c2oncc2CC3)cc(OC)c1OC`, for which the growth in [1] is 16.3%; in experiment [2], 45.5%; in experiment [3], 34.9%; in experiment [4], 17.2%; in experiment [5], 38.4%; in experiment [6], 41.9%. The growth in experiment [7] is 9.46% (active); in [8], 59.9%.
As for `COc1cc2c(c(OC)c1OC)-c1ccc(N)c(=O)cc1[C@@H](NC(C)=O)CC2`, the growth was 11.8% in experiment [1]; 34.2% in [3]; 18% in [4]; 29.3% in [5]; -54.3% (active) in experiment [9]; 30.8% in [6]. In addition, the growth is 25% in experiment [7] and 61.8% in experiment [8].
Consider `COc1ccc2c(c1)C(c1cc(OC)c3c(c1)OCO3)C1=C(COC1=O)N2` (stereo unspecified), for which the growth was 26.2% in experiment [1]; 43.6% in experiment [2]; 35.2% in experiment [3]; 20.3% in experiment [4]; 21.9% in experiment [5]; 46.7% in experiment [6]. The growth in [7] was 20.1%; in [8], 60%.
On to `COc1ccc(-c2c(-c3cc(OC)c4c(c3)OCO4)noc2N)cc1`, for which the growth was 14.2% in experiment [1]; 34.4% in [3]; 16.4% in [4]; 25.6% in experiment [5]; -54.4% (active) in experiment [9]; 32.7% in experiment [6]. Further, the growth was 15.4% in [7] and 58.8% in experiment [8].
`C/C(=C\c1ccc(OCC(=O)O)c(Cl)c1Cl)[N+](=O)[O-]`: the growth was 97.4% in experiment [1]; 103% in [2]; 96.4% in experiment [4]; 92% in experiment [5]; 109% in experiment [9]; 114% in experiment [6]. Moreover, the growth in experiment [7] was 92.1%; in experiment [8], 118%.
As for `COc1ccc2c(c1)OC1=C(C(=O)OC1)C2c1cc(OC)c2c(c1)OCO2` (stereo unspecified), the growth was 19.2% in experiment [1]; 36.5% in [2]; 19.9% in [4]; 22% in experiment [5]; -54.3% (active) in experiment [9]; 39.7% in experiment [6]. For the same compound, the growth was 17.2% in experiment [7] and 64.4% in [8].
Regarding `O=C(c1ccccc1)C1OC1c1ccc([N+](=O)[O-])cc1` (stereo unspecified), the growth in experiment [1] is 70.8%; in experiment [2], 70%; in [3], 95.3%; in experiment [4], 64.8%; in experiment [5] it was 63.2%; in experiment [6] it was 71.4%. The growth is 29% in experiment [7] and 97.4% in experiment [8].
With `Fc1ccc(Nc2ncnc3ccc(-c4cnc5[nH]ccc5c4)cc23)cc1Cl`, the growth in [1] was 31.1%; in [2], -65.2% (active); in experiment [3] it was 40.7%; in [4] it was -68.2% (active); in experiment [5], 27.5%; in [6] it was 44.8%. In addition, the growth in [7] is -44.4% (active); in experiment [8] it was 57.4%.
Consider `O=C1Nc2ccc(Cl)cc2C12Nc1cc(Cl)ccc1S2` (stereo unspecified), for which the growth is 87% in experiment [1]; 94.8% in [3]; 85.8% in [4]; 51.8% in experiment [5]; 70.9% in experiment [9]; 71.5% in experiment [6]. Further, the growth in experiment [7] was 77.9%; in experiment [8], 110%.
For `COC(OC)c1ccccc1`, the growth was 105% in [1]; 121% in experiment [3]; 99.3% in [4]; 93.1% in experiment [5]; 107% in experiment [9]; 107% in experiment [6]. In addition, the results for the growth in [7] and in experiment [8] were 88.2% and 104%, respectively.
Consider `COc1cc(/C=C/C(=O)c2cccc(-n3cc(-c4cc(OC)c(OC)c(OC)c4)[nH]c3=O)c2)cc(OC)c1OC`, for which the growth in experiment [1] was -4.5% (active); in experiment [3], 56.6%; in [4], -41% (active); in [5] it was 9.89% (active); in [9] it was 27%; in [6] it was 7.42% (active). For the same compound, the growth in experiment [7] is -55% (active); in experiment [8], 4.45% (active).
In the case of `Cc1ccc(Cc2c(C=O)nc(N)[nH]c2=O)c2ccccc12`, the growth in experiment [1] was 101%; in [2] it was 93%; in [4], 95.3%; in experiment [5], 88.8%; in experiment [9], 107%; in experiment [6], 110%. Besides, the growth in [7] is 96.2%; in experiment [8], 104%.
As to `Oc1ccccc1/C=N/NC(=S)NC1CC2C=CC1C2` (stereo unspecified), the growth in [1] is 35.5%; in [2] it was 105%; in experiment [4], 59.4%; in experiment [5] it was 75.6%; in experiment [9], 78.3%; in experiment [6], 82.9%. Moreover, the growth in experiment [7] was 44.9%; in [8] it was 83.1%.
For the compound `O=C1CCCCC1(c1ccccc1)c1ccccc1`, the growth in experiment [1] was 91.3%; in experiment [2], 88.8%; in experiment [3], 100%; in [4], 108%; in experiment [9] it was 99.1%; in [6] it was 99.7%. For the same compound, the growth in experiment [7] was 94%; in [8], 95.6%.
As for `Cc1ccc(Nc2nnc(-c3ccc(Cl)cc3)o2)c(C)c1`, the growth in experiment [1] was 44.7%; in [3], 95.8%; in [4], 83.8%; in experiment [5], 92.1%; in experiment [9] it was 92.7%; in experiment [6] it was 70.8%. The results for the growth in experiment [7] and in [8] were 75.9% and 76.8%, respectively.
With `Nc1cccc(Cl)c1N`, the growth was 96.5% in experiment [1]; 116% in experiment [3]; 110% in [4]; 90.8% in [5]; 104% in [9]; 108% in [6]. The growth in experiment [7] is 86.6%; in experiment [8] it was 119%.
On to `C=C1CCC2C3(C)COC(c4c(OC)cccc4OC)OC3CCC2(C)C1C/C=C1/C(=O)OCC1O` (stereo unspecified), for which the growth in experiment [1] was 48.3%; in experiment [3] it was 77.3%; in experiment [4], 35.4%; in [5] it was 20.6%; in experiment [9], 64.7%; in [6], 58.9%. Besides, the growth was 15.7% in [7] and 97.3% in [8].
Turning to `CCCCC(CC)OC(=O)C(Br)CC` (stereo unspecified), the growth was 105% in experiment [1]; 110% in experiment [3]; 97.2% in experiment [4]; 102% in experiment [5]; 102% in experiment [9]; 106% in experiment [6]. Moreover, the results for the growth in experiment [7] and in experiment [8] were 94.1% and 103%, respectively.
Regarding `COc1ccc(Nc2nc(N)nc3c2CCN(Cc2ccc(OC)cc2OC)C3=O)cc1`, the growth in [1] was 91%; in experiment [3], 72.2%; in experiment [4], 75.4%; in [5], 90%; in [9], 80.7%; in experiment [6], 68%. The growth is 71.9% in experiment [7] and 90% in [8].
Consider `COP(=O)(OC)/C(=N\NS(=O)(=O)c1ccc(C)cc1)c1ccccc1`, for which the growth in experiment [1] is 112%; in [3], 94.7%; in [4] it was 105%; in experiment [5], 86.5%; in [9], 97.9%; in experiment [6], 96.7%. Also, the growth in experiment [7] is 102%; in [8], 110%.
Consider `CCOC(=O)C1=C(C)NC(C)=C(C(=O)OCC)C1(C)C`, for which the growth in experiment [1] is 101%; in experiment [3] it was 98.1%; in experiment [4], 107%; in [5], 98.2%; in [9], 97.7%; in experiment [6], 98.7%. Besides, the growth in experiment [7] was 104%; in experiment [8] it was 102%.
With `CCCOC(=O)n1cccc1`, the growth in experiment [1] is 107%; in experiment [3] it was 100%; in experiment [4], 107%; in experiment [5], 91.6%; in [9] it was 109%; in [6], 91.5%. Moreover, the growth in experiment [7] is 89.8%; in [8], 116%.
For the compound `COc1ccc(CNCCCN2C(=O)c3ccc4c5c(ccc(c35)C2=O)C(=O)N(CCCNCCCCNCCCN)C4=O)c(OC)c1OC`, the growth in experiment [1] is 19.7%; in [3] it was 28%; in [4], -6.34% (active); in [5] it was 15.3%; in [6], 1.36% (active); in experiment [7], 6.59% (active). Moreover, the growth in experiment [8] was 29%.
With `CCC(C)/C(=C\C#N)NCCCN/C(=C/C#N)C(C)CC` (stereo unspecified), the growth is 97% in experiment [1]; 109% in experiment [3]; 104% in experiment [4]; 89.4% in [5]; 108% in experiment [9]; 104% in experiment [6]. Moreover, the growth in experiment [7] was 93.7%; in experiment [8], 111%.
`COC(=O)c1cccc2c1N(C)c1c(cccc1C(=O)OC)CC2`: the growth was 97.9% in experiment [1]; 111% in experiment [3]; 111% in experiment [4]; 97.4% in experiment [5]; 106% in experiment [9]; 87.7% in experiment [7]. For the same compound, the growth in experiment [8] is 120%.
On to `COc1cc(C2C3=C(COC3=O)Nc3cc4c(cc32)CCC4)cc2c1OCO2` (stereo unspecified), for which the growth in experiment [1] was 14.8%; in experiment [3] it was 42.9%; in experiment [4] it was 27.5%; in experiment [5], 20.4%; in experiment [9] it was -42.4% (active); in experiment [6], 43.7%. For the same compound, the growth is 13.9% in experiment [7] and 59.1% in experiment [8].
As for `CC(=O)Nc1nc(N)nc(NC(C)=O)c1N=O`, the growth in [1] is 104%; in experiment [3], 111%; in experiment [4], 116%; in [5], 99.6%; in [9], 114%; in experiment [7], 94.3%. Further, the growth in [8] is 115%.
Turning to `C=C1CCC2C3(C)COC(c4ccccc4)OC3CCC2(C)C1/C=C/C1=CCOC1=O` (stereo unspecified), the growth in experiment [1] is 45.6%; in [2], 51.7%; in experiment [3], 71.8%; in experiment [4] it was 40.1%; in [5] it was 26.6%; in experiment [9], 76.5%. Further, the growth in experiment [7] was 16.1%; in experiment [8] it was 98.1%.
With `COc1cc(C2CC(c3ccc4c(c3)OCO4)=NN2C(C)=O)cc(OC)c1OC` (stereo unspecified), the growth in experiment [1] was 40.4%; in experiment [3], 47.6%; in [4], 28.2%; in experiment [5] it was 43.8%; in experiment [9], 11.7%; in experiment [6] it was 46.2%. For the same compound, the growth in experiment [7] is 35.7%; in experiment [8], 52.7%.
Regarding `O=c1cc/c(=N\Nc2ccccc2)c(=O)/c1=N/Nc1ccccc1`, the growth in [1] is 104%; in experiment [2], 106%; in experiment [4], 104%; in [5], 63.6%; in experiment [9] it was 87%; in experiment [6], 101%. Also, the growth was 89% in experiment [7] and 103% in [8].
Consider `C=C(C)[C@@H]1C[C@H](O)Cc2cc(F)ccc2N1`, for which the growth was 100% in [1]; 87.5% in [2]; 92.7% in experiment [4]; 91.6% in experiment [5]; 99.3% in experiment [9]; 95.6% in experiment [6]. Also, the growth was 87.1% in experiment [7] and 103% in experiment [8].
With `CC1(c2ccc(Cl)cc2)OC(=O)CC(=O)O1`, the growth was 102% in experiment [1]; 99% in experiment [2]; 97% in experiment [3]; 102% in experiment [4]; 101% in [5]; 110% in experiment [9]. Also, the growth is 106% in [7] and 112% in [8].

For the origin of these results see PubChem BioAssay (NCI).
